Assay results published in the supplement of paper PMC6555819.

These sequences were tested on RARg homodimer (NR concentration 270 nM) (assay: PBM binding z-score (relative to random genomic background probes); higher = stronger binding; sequences stand for … in GC…GCGATTGACAGCGTAGAATGAAGG).
Summary of the method: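 Random background probes are the reference for binding z-scores. These scores derive from regression-normalized fluorescence on custom Agilent 4×180K protein-binding microarrays incubated 1 h with ligand-free nuclear receptor dimers. Binding was detected with antibodies against each partner (one per run).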

Going from CCTAGCAGGCGAGGGTCACTCAAGCATTTCGCTT to CAAACTAGGTCACAGAGGGCAAAGTCCGTGCGTA, the PBM binding z-score rises from 1.69 to 5.61.

Compared with CCTTACGGGTCACGGGGTTATAGCACGACGAGCG, ATCGAAAGGTCGAGTTGAGTATAGAGAAAGGGAA is lower in PBM binding z-score: 5.54 for the first, 4.31 for the second.

Compared with CCTTCTGGGCCATTCAGAGGTCATTGATCATATG, ATCGAAAAGTCGAAGGTGAGTATACCCACCCGAA is lower in PBM binding z-score: 3.3 for the first, 0.586 for the second.

Going from CCTACTGGGCCATTCAGAGGTTATTGATCATATG to ATATGTAGGTTAGCGTCATTCAGAAAGTAGGGAA, the PBM binding z-score rises from 0.495 to 0.62.

Going from TCATATAGGTCAAAGGTGAAAGTCGGTGTGGTAA to ATCGAACGGTCGACGAGGTGAGTATACACCGTTT, the PBM binding z-score falls from 5.46 to 1.21.

Compared with TAGCCTAGGTCAAGCGGGCCAGTATAGTGTCGGC, ACTAGTTGGTCACCTGAGGTCACACACAATTCGG is lower in PBM binding z-score: 5.14 for the first, 4.96 for the second.

Going from CCTGGCAGGCCAGGGTCACTCAAGCATTTCGCTT to CCTACTGGGGCACGAAAGGTCATTGATTCAGTGA, the PBM binding z-score rises from 2.46 to 4.85.

Compared with TAGCATAGGTCATGCGGGCCAGTATAGTGTCGGC, GATAGTTGGTCAGTAAAAGGTCACACACCGGTCG is higher in PBM binding z-score: 4.91 for the first, 4.96 for the second.

Compared with CAAAGTAGGTCAAGAGGTCAAAGTCCGCTTCCCG, CGTCCAACGTCAGCAGGTCAGTGAAAGCGACGTG is lower in PBM binding z-score: 7.92 for the first, 1.54 for the second.

Going from CAAACTAGGTCACAGAGGTCAAAGTTCGTGCGTA to CAAACTAGGTCACGAAAGGTCAAAGCCGAATGAC, the PBM binding z-score rises from 7.81 to 8.56.

Going from CCTACTGTGCCATTCAGAGGTCATTGATCATATG to TGAATGACGTTAAAGATCAGGGAACGTGGCGTCG, the PBM binding z-score falls from 2.75 to 0.113.

First: TCTAGCTGGTCAAAGGTCACACACTCGAAATGCG
Second: ATCGAAAGGTCGACGAGGTGAGTATGCACCGTTT
The PBM binding z-score of the first is higher: 6.69 for the first, 4.29 for the second.

First: CGAACTAAGTCAAAGGACAGTGAAAGGCGACGTA
Second: ATCGAAAGGTCGAAGGTCAGTATACCCACCCGAA
The PBM binding z-score of the first is lower: 1.1 for the first, 5.42 for the second.

First: ATATGCAGGTTATCGGGTCATTCAGTTTGCGCAT
Second: TCTTGTAGGTCAAAGGTTAAGAAAGCCGAAGCCT
The PBM binding z-score of the first is lower: 2.2 for the first, 5.61 for the second.

Compared with GATACACGGTCAAGGCCAGAGTACGCGTATTGAT, CCTACTGGGCCAAAAAGGTAATTGATGCCGATAA is lower in PBM binding z-score: 2.53 for the first, -0.0665 for the second.

Compared with AGTAGCAGGCCAAGGGTCACTCAAGATTAGTCCG, CAAACTAGGTCACAGAGGTTAAAGTCCGTGCGTA is higher in PBM binding z-score: 3.86 for the first, 5.64 for the second.

Compared with ATATGTAGGTTACGTCCGGGTCATTCAGGCTATG, CAAACTAGGTCACAGAGGTCAAACTCCGTGCGTA is higher in PBM binding z-score: 2.34 for the first, 7.96 for the second.

Going from TGAATGAAGTTAAAGATCAGGGAACGTGGCGTCG to CGTCAAAGTTCAAGGCAACGTAACAGAAAGCAGC, the PBM binding z-score rises from 0.00438 to 6.02.

Going from CCGACTGGGGCAAAGGTTACCATGCTCAGTACGA to TTACCAAGGTGAAAGGTCGGTGATGCACGCCTTG, the PBM binding z-score falls from 1.55 to 1.51.

With TGAATGAGGTTAAAGGTCAGGGAACGTGGCGTCG the PBM binding z-score was 5.51.
